Source: PubChem BioAssay (NCI)
This is part of a sample that, as a whole, favours compounds with a hit. Of some 79,000 tested, about 15% had one in any assay. A number with no mark means an inactive call. Active and inactive are the calls of the source. Rule as the data show it: active = growth inhibition above about 70%; inactive = the rest.

Legend:
[1] = NCI Yeast Anticancer Drug Screen. Data for the rad50 strain (AID 155);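 also: 0% = growth of vehicle-only cultures of the same strain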; settings: S. cerevisiae rad50 strain growth inhibition, hits give high values
Summary of the method: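 Cells are treated with compound, grown, and their growth is then scored against vehicle-only cultures of the same repair-deficient yeast strain.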

[2] = NCI Yeast Anticancer Drug Screen. Data for the mec2-1 strain (AID 157); settings: S. cerevisiae mec2-1 strain, hits give high values
Summary of the method: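 Using mec2-1 yeast: add compound, measure growth, express inhibition versus vehicle-treated cultures.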

[3] = NCI Yeast Anticancer Drug Screen. Data for the sgs1 mgt1 strain (AID 161);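 also: 0% = growth of cultures given vehicle only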; settings: S. cerevisiae sgs1 mgt1 strain, hits give high values
Summary of the method: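 This yeast growth screen uses a strain with defined DNA-repair lesions; compound-treated growth is compared with vehicle-treated growth.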

[4] = NCI Yeast Anticancer Drug Screen. Data for the cln2 rad14 strain (AID 165);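 also: 0% = growth equal to vehicle treated cultures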; settings: S. cerevisiae cln2 rad14 strain, hits give high values
Summary of the method: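 Yeast strain cln2 rad14, bearing defects in cell cycle control and DNA repair, serves as the test system; values reflect growth inhibition compared with vehicle.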

[5] = NCI Yeast Anticancer Drug Screen. Data for the bub3 strain (AID 167); settings: S. cerevisiae bub3 mutant strain, hits give high values
Summary of the method: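 Part of a panel of yeast mutants defective in DNA damage repair or cell cycle regulation. Each strain is grown with compound, and inhibition is calculated relative to solvent-treated cultures.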

[6] = NCI Yeast Anticancer Drug Screen. Data for the mlh1 rad18 strain (AID 175); settings: S. cerevisiae mlh1 rad18 strain growth inhibition, hits give high values
Summary of the method: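 Steps: expose repair-defective yeast to compound; measure growth; express inhibition against vehicle-treated controls.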

[7] = at 5.0 µM (retest, dose inferred, filed as 0.5)
[8] = at 50.0 µM (retest, dose inferred, filed as 5.0)

Compound | growth inhibition [1, 7] | growth inhibition [1, 8] | growth inhibition ([1]; at 50.0 µM) | growth inhibition [2, 7] | growth inhibition [2, 8] | growth inhibition ([2]; at 50.0 µM) | growth inhibition [3, 7] | growth inhibition [3, 8] | growth inhibition ([3]; at 50.0 µM) | growth inhibition [4, 7] | growth inhibition [4, 8] | growth inhibition ([4]; at 50.0 µM) | growth inhibition [5, 7] | growth inhibition [5, 8] | growth inhibition ([5]; at 50.0 µM) | growth inhibition [6, 7] | growth inhibition [6, 8] | growth inhibition ([6]; at 50.0 µM)
CN(C)c1ccc(C2N(Cc3ccc(N(CCCl)CCCl)cc3)CCCN2Cc2ccc(N(CCCl)CCCl)cc2)cc1 | 1% | 86% (active) | 52.5% | -18% | 55% | 5.2% | -1% | 79% (active) | 76.7% (active) | -1% | 65% | -6.3% | 0% | 95% (active) | 3.5% | -1% | 99% (active) | 32.9%
O=C1[O][Hg][c]2c1cccc2[N+](=O)[O-] | 99% (active) | 99% (active) | 99.2% (active) | 100% (active) | 100% (active) | 99.2% (active) | 100% (active) | 100% (active) | 99.4% (active) | 52% | 98% (active) | 97.6% (active) | 100% (active) | 100% (active) | 99.4% (active) | 100% (active) | 99% (active) | 99.2% (active)
Nc1ccccc1C(=O)c1ccccc1 | 4% | 8% | 76.2% (active) | 1% | 4% | 11% | 1% | 10% | 38.1% | 4% | 1% | 3.25% | 0% | -3% | 47.2% | 4% | 5% | 75.7% (active)
CCC1(O)C(=O)OCc2c1cc1n(c2=O)Cc2cc3cc(C)ccc3nc2-1 (configuration not stated) | 94% (active) | 83% (active) | 82.2% (active) | 36% | 64% | 83.9% (active) | 31% | -19% | 47.1% | 17% | -4% | 18.9% | -1% | -25% | 18.8% | 36% | 61% | 64.7%
O=[N+]([O-])c1cc(-c2ccccc2)ccc1O | -3% | 10% | 98% (active) | 5% | 12% | 98.7% (active) | -1% | 7% | 97.4% (active) | -3% | 2% | 98% (active) | 0% | -2% | 96.2% (active) | -1% | 7% | 98.8% (active)
C/C1=C\[C@H](C)C[C@H](C)OC(=O)C[C@H](c2ccc(O)cc2)NC(=O)[C@@H](Cc2c(Br)[nH]c3ccccc23)N(C)C(=O)[C@H](C)NC(=O)[C@@H](C)C1 | 67% | 98% (active) | 84.8% (active) | 88% (active) | 99% (active) | 81.3% (active) | 98% (active) | 99% (active) | 88.7% (active) | 97% (active) | 99% (active) | 81.5% (active) | 99% (active) | 99% (active) | 77.1% (active) | 82% (active) | 98% (active) | 80% (active)
CC(=O)O[C@H]1CCC2[C@@H]3CCC4Nc5oncc5C[C@]4(C)C3CC[C@@]21C (some centres not stated) | -6% | 81% (active) | 51% | 4% | 75% (active) | 8.35% | -3% | 53% | 16.6% | -10% | 73% (active) | 70% (active) | -17% | 68% | 17.9% | 12% | 91% (active) | 84.5% (active)
CCC[CH2][Sn]1([CH2]CCC)[O]C2C(O)OC(CO)C(O)C2[O]1 (configuration not stated) | 84% (active) | 99% (active) | 99% (active) | 74% (active) | 99% (active) | 99.3% (active) | 82% (active) | 99% (active) | 99% (active) | 64% | 99% (active) | 99% (active) | 80% (active) | 99% (active) | 98.7% (active) | 81% (active) | 99% (active) | 98.6% (active)
Cc1cc(C)c(C[N+](C)(C)C)c(C)c1C | 82% (active) | 98% (active) | 98.5% (active) | 57% | 99% (active) | 99.7% (active) | 86% (active) | 98% (active) | 99.7% (active) | 75% (active) | 98% (active) | 98.7% (active) | 78% (active) | 98% (active) | 99.4% (active) | 88% (active) | 96% (active) | 98.9% (active)
CC12OOC(c3ccccc31)c1c2ccc2ccccc12 (configuration not stated) | 62% | 98% (active) | 86% (active) | 94% (active) | 99% (active) | 93.5% (active) | 92% (active) | 99% (active) | 90% (active) | 71% (active) | 99% (active) | 88.5% (active) | 97% (active) | 97% (active) | 90.5% (active) | 90% (active) | 97% (active) | 90.2% (active)
COC1(O[C@H]2CC[C@H]3[C@@H]4CCC5=CC(=O)CC[C@]5(C)[C@H]4CC[C@]23C)CCCCC1 | 3% | -8% | 99.5% (active) | 5% | 2% | 99.5% (active) | -30% | -33% | 99.5% (active) | 1% | -4% | 99.2% (active) | 1% | -4% | 99.1% (active) | -25% | -56% | 99.4% (active)
Cc1ccc(NC(=O)CBr)cc1 | 92% (active) | 99% (active) | 99.1% (active) | 97% (active) | 100% (active) | 99.2% (active) | 97% (active) | 97% (active) | 99.2% (active) | 97% (active) | 99% (active) | 98.8% (active) | 95% (active) | 99% (active) | 99% (active) | 94% (active) | 98% (active) | 99% (active)
Oc1c(Cl)c(Cl)c(O)c(Cl)c1Cl | 65% | 97% (active) | 99.2% (active) | 35% | 99% (active) | 99.3% (active) | 37% | 99% (active) | 99.1% (active) | -2% | 80% (active) | 95.7% (active) | 64% | 97% (active) | 99.1% (active) | 47% | 98% (active) | 98.8% (active)
C[C@]12CCC(O)CC1=CC[C@@H]1[C@@H]2CC[C@]2(C)C(=O)[C@H](n3ccnc3)C[C@@H]12 (some centres not stated) | 21% | 54% | 41.9% | 12% | 46% | 58% | 18% | 62% | 52.2% | 29% | 51% | 38.2% | 20% | 56% | 38.9% | 19% | 51% | 75.6% (active)
CC(=O)NC1=C(N(CCCl)CCCl)C(=O)c2ccccc2C1=O | 20% | 98% (active) | 99% (active) | 12% | 98% (active) | 98.2% (active) | 18% | 99% (active) | 98.2% (active) | -4% | 96% (active) | 96.2% (active) | 23% | 97% (active) | 99% (active) | 18% | 98% (active) | 98.9% (active)
C/C(CC(=O)Nc1ccc([N+](=O)[O-])cc1)=N\Nc1ccc([N+](=O)[O-])cc1[N+](=O)[O-] | 76% (active) | 45% | 72% (active) | 48% | 47% | 15.9% | 48% | 40% | 7.6% | 33% | 53% | -33.9% | 17% | 34% | 32.5% | 67% | 36% | 61.9%
O=C(N/N=C/c1cc(Br)cc(Br)c1[O-])c1ccccc1O.O=C(N/N=C/c1cc(Br)cc(Br)c1[O-])c1ccccc1O.[Mn+2] | 96% (active) | 94% (active) | 97.6% (active) | 98% (active) | 96% (active) | 95.7% (active) | 98% (active) | 93% (active) | 93.2% (active) | 93% (active) | 90% (active) | 97.3% (active) | 96% (active) | 94% (active) | 96% (active) | 96% (active) | 94% (active) | 98% (active)
c1cc[c]([Pb]([S]c2nc3ccccc3[nH]2)([c]2ccccc2)[c]2ccccc2)cc1 | 99% (active) | 99% (active) | 91.4% (active) | 100% (active) | 99% (active) | 92.7% (active) | 99% (active) | 99% (active) | 92.2% (active) | 99% (active) | 99% (active) | 91.8% (active) | 99% (active) | 99% (active) | 91.3% (active) | 99% (active) | 99% (active) | 90.3% (active)
CC1=C/C(=C2/N=C(N(C)C)SS2)C(C)=N1 | 11% | 78% (active) | 13.2% | 1% | 48% | -0.9% | 31% | 88% (active) | 8.85% | 9% | 48% | 15.4% | 23% | 66% | 43.9% | 5% | 71% (active) | 16.7%
